Screening data: PubChem BioAssay, several laboratories
The list is not random: actives were taken first. Their share in the collection is about 4.2%.
BJeLR lethal = kills HRASV12-expressing BJeLR cells. BJeLR (HRASV12) viability, CellTiter-Glo ATP luminescence, 48 h. inhibition, % (test concentration not listed). 300,000 tested, 0.17% active; in the data active = inhibition above about 50%
RecA intein inh = Mtb RecA intein splicing inhibition; 290,000 tested, 0.75% active; AID 2221; cell-free RecA intein splicing, fluorescence; inhibition, % (concentration not given with the values); in the data active = inhibition above about 30%;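 also: 0% = vehicle wells and 100% = reference inhibitor control wells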
Target sequence (P9WHJ3 whole entry, looked up): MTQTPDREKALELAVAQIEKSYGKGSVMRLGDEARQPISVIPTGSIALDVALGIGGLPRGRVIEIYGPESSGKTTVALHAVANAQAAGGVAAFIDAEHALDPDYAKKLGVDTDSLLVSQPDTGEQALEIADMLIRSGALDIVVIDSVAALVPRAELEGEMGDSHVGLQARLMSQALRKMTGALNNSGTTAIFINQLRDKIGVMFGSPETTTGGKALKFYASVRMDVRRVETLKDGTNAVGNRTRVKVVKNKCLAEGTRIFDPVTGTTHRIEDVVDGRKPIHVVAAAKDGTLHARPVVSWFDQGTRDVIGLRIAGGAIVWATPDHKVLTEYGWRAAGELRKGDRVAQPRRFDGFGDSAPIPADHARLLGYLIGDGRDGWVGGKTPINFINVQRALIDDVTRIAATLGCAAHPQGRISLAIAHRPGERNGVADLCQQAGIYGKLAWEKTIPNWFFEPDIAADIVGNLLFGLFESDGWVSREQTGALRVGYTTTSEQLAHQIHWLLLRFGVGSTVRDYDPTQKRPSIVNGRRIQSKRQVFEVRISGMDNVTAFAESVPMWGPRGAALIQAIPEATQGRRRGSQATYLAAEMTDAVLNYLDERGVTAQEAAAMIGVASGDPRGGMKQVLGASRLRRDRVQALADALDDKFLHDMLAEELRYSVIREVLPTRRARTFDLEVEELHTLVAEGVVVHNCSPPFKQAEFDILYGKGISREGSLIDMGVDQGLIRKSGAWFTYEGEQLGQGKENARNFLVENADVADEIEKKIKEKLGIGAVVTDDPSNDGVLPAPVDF
FBA Mtb inh = inhibits M. tuberculosis FBA enzyme; P9WQA3; purified M. tuberculosis FBA, fluorescence read-out; inhibition, % at 1 µM; 360,000 tested, 2.3% active; AID 588726;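 also: 0% = vehicle and 100% = reference inhibitor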
GDH-TPI counter-1 = counter-screen for M. tuberculosis FBA inhibitors: GDH-TPI coupled enzymes. AID 588335. inhibition, % at 4.8 µM. GDH-TPI coupled enzyme counterscreen, NADH absorbance. 360,000 tested, 1.2% active; in the data active = inhibition above about 30%;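 also: 0% = DMSO wells and 100% = wells lacking the enzyme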
PrPC surface inh = cell surface PrPC inhibition, primary TR-FRET screen; P04156; TR-FRET read-out; inhibition, % at 13.8 µM; 370,000 tested, 0.43% active; AID 720596; in the data active = inhibition above about 24%; also: 0% = median of the test wells and 100% = reference compound wells
Mtb FBA confirm = confirmation of M. tuberculosis fructose-bisphosphate aldolase inhibitors. shares compounds with FBA Mtb inh. purified M. tuberculosis FBA, fluorescence read-out. inhibition, % at 1 µM. 5,600 tested, 78% active. AID 651616;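 also: 0% = vehicle wells and 100% = reference inhibitor wells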
GDH-TPI counter-2 = GDH-TPI inhibition counter-screen for FBA inhibitors | shares compounds with FBA Mtb inh | GDH-TPI coupled enzyme counterscreen, fluorescence | inhibition, % at 1 µM | 5,600 tested, 81% active | AID 652141; in the data active = inhibition above about 10%
An asterisk follows results filed as active; . = no result shown; + = active, no number. Rule as the data show it, unless noted: active = inhibition above about 27%; inactive = the rest.

SMILES	BJeLR lethal	RecA intein inh	FBA Mtb inh	GDH-TPI counter-1	PrPC surface inh	Mtb FBA confirm	GDH-TPI counter-2
CCOC(=O)CSc1nc(C)c2cc(OC)ccc2n1	-12	-1	49*	7	-2	64*	36*
CCCC1NC(C(=O)O)Cc2c1[nH]c1ccccc21 (stereo not given)	4	-12	29*	3	-8	36*	35*
CCCCN1CC(=O)N2[C@H](C[C@@]3(n4ccc5ccccc54)c4ccccc4N(S(=O)(=O)c4ccccc4)[C@@H]23)C1=O	.	.	.	.	-1	.	.
Cc1cccc2[nH]c3c(N4CCC5(CC4)OCCO5)ncnc3c12	10	-1	41*	31*	15	68*	52*
Nc1cc(C(=O)O)ccc1Nc1ccccc1	-6	4	91*	8	-9	126*	113*
C[C@H](O)[C@@H]1CN2CCc3ccc(-c4ccc5c(c4)OCO5)cc3[C@@H]2C[C@@H]1N(C)C(=O)Nc1ccccc1	.	.	.	.	-1	.	.
CC(Oc1cc2oc(=O)c3c(c2cc1Cl)CCC3)C(=O)NCCCN1CCCC1=O (stereo not given)	3	7	8	17	-2	.	.
COc1ccc2oc(C(=O)OCC(=O)Nc3ccc(NC(C)=O)cc3)c(C)c2c1	-4	.	27*	8	0	94*	80*
C=CCN1C(=O)[C@@H](CC(=O)NCCC(C)C)[C@]2(C(=O)OC)CCCCC=C12	.	.	.	.	10	.	.
O=C(N/N=C\c1ccc(OC(=O)c2ccco2)cc1)c1ccc(Cl)cc1	-25	5	-3	12	-1	.	.
N=c1c(C(=O)NC2CCCCC2)cc2c(=O)n3ccccc3nc2n1Cc1cccnc1	-5	.	107*	9	-21	+	+
COc1ccc(-c2nc(CSCC(=O)N3CCC4(CC3)OCCO4)c(C)o2)cc1OC	-8	0	8	-3	6	.	.
CCc1nc(N2CCOCC2)c(C#N)c2c1CCCC2	-9	4	38*	2	-2	+	+
COc1ccccc1N1CC(O)=C(c2nc3ccccc3c(=O)[nH]2)C1=N	-12	1	38*	22	3	146*	111*
COc1ccc(-c2cc(=O)c3cc(OC)c(OC)cc3[nH]2)cc1	6	-1	58*	19	8	66*	59*
COc1ccc(S(=O)(=O)N2CCC(c3nc4ccccc4o3)CC2)c(OC)c1	.	.	.	.	8	.	.
Cc1cc2nc(-c3ccc(SCC(=O)N4CCN(C(=O)c5ccco5)CC4)nc3)[nH]c2cc1C	21	4	35*	48*	6	44*	27*
O=C(NCCCc1ccccc1)O[C@@H]1CC[C@@]23CCCN2C(=O)CCC[C@H]3C1	.	.	.	.	6	.	.
COc1ccc(-n2c(COc3ccc(Cl)cc3)nnc2SCC(=O)Nc2ccc3c(c2)OCO3)cc1	.	.	.	.	1	.	.
CCC1CC2(C)NC(=O)c3c(sc4c3CC(C)(C)OC4)N2C1=O (stereo not given)	0	4	39*	10	2	175*	112*
C[C@H]1[C@@H](OC(=O)Nc2ccccc2Cl)CC[C@@]23CCCN2C(=O)CCC[C@@H]13	.	.	.	.	-8	.	.
CCn1c(SCC(=O)Nc2ccccc2)nnc1-c1cccs1	2	-1	5	6	-8	.	.
CCCc1cc(NC(=O)COC(=O)c2nccnc2N)n(-c2ccccc2)n1	.	.	85*	16	0	51*	45*
CCOC(=O)c1c(-c2ccccc2)oc2ccc(OCC(O)CNCCN(C)C)cc12 (stereo not given)	26	-4	42*	7	-1	1	-1
COC(=O)c1cc(=O)nc2sc(-c3cccs3)nn12	17	-1	35*	29	-11	6	0
SMILES	BJeLR lethal	RecA intein inh	FBA Mtb inh	GDH-TPI counter-1	PrPC surface inh	Mtb FBA confirm	GDH-TPI counter-2
COc1cc2c(cc1OC)CC[N+](C)=C2	11	-42	95*	15	2	111*	76*
O=C(N/N=C/c1ccc2cccc(OCc3ccccc3)c2n1)c1ccc(Cl)cc1	2	6	25	10	9	.	.
COc1cnn(-c2ccc(C)cc2)c(=O)c1Br	6	-2	-2	0	1	.	.
COCCCNC(=O)C[C@H]1C[C@@]2(C(=O)OC)C(=C[C@H](COCc3ccccc3)O[C@@H]2C)N(Cc2ccc(Cl)cc2Cl)C1=O	.	.	.	.	-5	.	.
Cc1c2ccccc2nc2ccccc12	-16	-36	64*	17	2	199*	123*
COC(=O)C1=C(C)N(Cc2ccccc2)C(=S)NC1c1ccc(Br)cc1 (stereo not given)	.	.	.	.	16	.	.
CCCCc1cc(=O)oc2cc(C)cc(OCC(=O)NC(Cc3ccc(Cl)cc3)C(=O)O)c12 (stereo not given)	-8	-1	63*	7	11	105*	68*
C=CCc1cccc(/C=N/c2ncn[nH]2)c1O	0	.	0	-4	0	.	.
COc1cccc(CNC(=O)C2CCCN(c3ncccn3)C2)c1OC (stereo not given)	.	.	.	.	-6	.	.
Cn1c(NCCO)nc2c(c1=O)C1(CCCCC1)Cc1ccccc1-2	10	5	70*	1	-5	+	+
Cc1nc2sc(C(=O)NCc3ccc4c(c3)OCO4)c(N)c2c(C)c1Cl	.	.	.	.	-1	.	.
Nc1cc(Cl)ccc1C(=O)OCC(=O)NCc1cccs1	.	.	56*	2	-2	31*	21*
CCOC(=O)c1c(NC(=O)COC(=O)c2nccnc2N)sc(C(=O)N(C)C)c1C	-3	-2	48*	-2	-3	+	+
Cc1[nH]n2c(=O)cc(C(C)(C)C)nc2c1-c1ccccc1	6	2	50*	15	9	3	-1
COc1cccc(C(=O)c2sc(NC(C)C)nc2N)c1	-7	1	2	9	11	.	.
Oc1ccc(-c2cn3ccccc3n2)cc1	-4	-1	57*	17	-2	-6	-5
O=C(O)c1cccc(S(=O)(=O)NCC(=O)N2CCN(c3ccccn3)CC2)c1	.	.	.	.	8	.	.
COc1ccc2nc3c(cc2c1)c(NC(=O)C1CCCO1)nn3CC(C)C (stereo not given)	1	-359	39*	12	-12	-1	-3
CC(=O)Nc1cc2nn(-c3ccccc3)nc2cc1C	-1	-2	90*	19	-21	200*	159*
CCCCCC(=O)N[C@@H](c1ccccc1)[C@@H](O)C(=O)O[C@H]1C[C@@]2(O)[C@@H](OC(=O)c3ccccc3)C3[C@](C)(C(=O)[C@H](OC(C)=O)C(=C1C)C2(C)C)[C@@H](O)C[C@H]1OC[C@@]31OC(C)=O (stereo not given in full)	27	8	0	-1	19	.	.
Nc1cc(N)cc(C(=O)Nc2ccc3c(c2)C(=O)NC3=O)c1	3	0	2	15	9	.	.
CCn1c(SCC(=O)Nc2ccc(C(C)C)cc2)nnc1-c1ccc(C(C)(C)C)cc1	.	.	.	.	-7	.	.
